Experimental data reported in the supplement of paper PMC12297408.
Where a name gives a salt, the structure may show the parent alone.

test system: Plasmodium falciparum NF54/iGP1_RE9H ulg8 stage V gametocytes; experiment: gametocyte viability (luciferase signal relative to DMSO control) (% of DMSO control); higher = less gametocytocidal activity, active = 50 or less; settings: concentration: 1 µM; exposure time: 72 h
Protocol: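 Synchronous P. falciparum NF54/iGP1_RE9H ulg8 mature stage V gametocytes (day 12) were exposed to Cayman Epigenetics Screening Library compounds at 10 µM or 1 µM for 72 h at 37 °C. Viability was read as RE9H luciferase bioluminescence, normalised to DMSO plate controls (100%); 50 µM methylene blue was the positive control.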

| Compound | gametocyte viability |
| --- | --- |
| Oc1cc(O)cc(/C=C/c2ccc(Br)cc2)c1 [4'-bromo-Resveratrol] | 51.7 (inactive) |
| Clc1cc2c(NC3CCCC3)nnc(-c3ccncc3)c2cc1Cl | 83.9 (inactive) |
| COc1cc2c(NC3CCN(C(C)C)CC3)nc(C3CCCCC3)nc2cc1OCCCN1CCCC1 | 77.7 (inactive) |
| N[C@H]1C[C@@H]1c1ccc(-c2cccc(O)c2)cc1 | 92.2 (inactive) |
| C=C1C(=O)O[C@@H](CCC)[C@@H]1C(=O)O [Butyrolactone 3] | 97.4 (inactive) |
| COc1cc2c(cc1NS(=O)(=O)c1ccc(Br)cc1C)n(C)c(=O)n2C | 89 (inactive) |
| COC(=O)c1ccc(N2CCN(C)CC2)c(NC(=O)c2cccc(OC)c2)c1 | 85.8 (inactive) |
| CN(C)CCCNC(=O)c1ccc(-c2cc(O)c3ncccc3c2)cc1 | 85.2 (inactive) |
| O=C(Cc1ccccc1)Nc1ccc2oc(-c3ccc(Cl)cc3Cl)nc2c1 | 80.3 (inactive) |
| O=C(O)CC[C@H](O)C(=O)O [L-α-Hydroxyglutaric Acid (sodium salt)] | 92.7 (inactive) |
| CN1CCC(=C2c3ccccc3C=Cc3ccccc32)CC1 [Cyproheptadine (hydrochloride hydrate)] | 88.2 (inactive) |
| CN(C)c1ccc(C(=O)NCCCCCCC(=O)NO)cc1 | 83.7 (inactive) |
| Nc1ccccc1NC(=O)c1cnccn1 | 96.3 (inactive) |
| O=C1CCc2c(ccc3ccccc23)O1 [Splitomicin] | 86.2 (inactive) |
| CCCC(=O)[O-].[Na+] [Sodium Butyrate] | 83.8 (inactive) |
| CC(C)N(CCCNC(=O)Nc1ccc(C(C)(C)C)cc1)C[C@H]1O[C@@H](n2cc(Br)c3c(N)ncnc32)[C@H](O)[C@@H]1O | 88 (inactive) |
| CCOC(=O)NNc1nncc2ccccc12 [Todralazine (hydrochloride)] | 89.5 (inactive) |
| O=C(NC[C@H](O)CN1CCc2ccccc2C1)c1cc(NC2COC2)ncn1 | 90 (inactive) |
| CC(C(=O)Nc1cccc(/N=C/c2c(O)ccc3ccccc23)c1)c1ccccc1 (stereo not given) [Salermide] | 88.8 (inactive) |
| Cn1c(=O)cc(C(=O)Nc2ccc3c(c2)OCCO3)c2ccccc21 | 82.8 (inactive) |

same assay, conditions: concentration: 10 µM; exposure time: 72 h

| Compound | gametocyte viability |
| --- | --- |
| Oc1cc(O)cc(/C=C/c2ccc(Br)cc2)c1 [4'-bromo-Resveratrol] | 6.07 (active) |
| Clc1cc2c(NC3CCCC3)nnc(-c3ccncc3)c2cc1Cl | 71.7 (inactive) |
| COc1cc2c(NC3CCN(C(C)C)CC3)nc(C3CCCCC3)nc2cc1OCCCN1CCCC1 | 15.4 (active) |
| N[C@H]1C[C@@H]1c1ccc(-c2cccc(O)c2)cc1 | 79.4 (inactive) |
| C=C1C(=O)O[C@@H](CCC)[C@@H]1C(=O)O [Butyrolactone 3] | 89.9 (inactive) |
| COc1cc2c(cc1NS(=O)(=O)c1ccc(Br)cc1C)n(C)c(=O)n2C | 86.4 (inactive) |
| COC(=O)c1ccc(N2CCN(C)CC2)c(NC(=O)c2cccc(OC)c2)c1 | 82.1 (inactive) |
| CN(C)CCCNC(=O)c1ccc(-c2cc(O)c3ncccc3c2)cc1 | 49.8 (active) |
| O=C(Cc1ccccc1)Nc1ccc2oc(-c3ccc(Cl)cc3Cl)nc2c1 | 51.9 (inactive) |
| O=C(O)CC[C@H](O)C(=O)O [L-α-Hydroxyglutaric Acid (sodium salt)] | 86.7 (inactive) |
| CN1CCC(=C2c3ccccc3C=Cc3ccccc32)CC1 [Cyproheptadine (hydrochloride hydrate)] | 86.6 (inactive) |
| CN(C)c1ccc(C(=O)NCCCCCCC(=O)NO)cc1 | 50.5 (inactive) |
| Nc1ccccc1NC(=O)c1cnccn1 | 89.4 (inactive) |
| O=C1CCc2c(ccc3ccccc23)O1 [Splitomicin] | 80.9 (inactive) |
| CCCC(=O)[O-].[Na+] [Sodium Butyrate] | 84.7 (inactive) |
| CC(C)N(CCCNC(=O)Nc1ccc(C(C)(C)C)cc1)C[C@H]1O[C@@H](n2cc(Br)c3c(N)ncnc32)[C@H](O)[C@@H]1O | 49.3 (active) |
| CCOC(=O)NNc1nncc2ccccc12 [Todralazine (hydrochloride)] | 89.1 (inactive) |
| O=C(NC[C@H](O)CN1CCc2ccccc2C1)c1cc(NC2COC2)ncn1 | 89.1 (inactive) |
| CC(C(=O)Nc1cccc(/N=C/c2c(O)ccc3ccccc23)c1)c1ccccc1 (stereo not given) [Salermide] | 88.4 (inactive) |
| Cn1c(=O)cc(C(=O)Nc2ccc3c(c2)OCCO3)c2ccccc21 | 86.7 (inactive) |
